Laboratory results taken from ChEMBL document CHEMBL3988442, “University of Dundee, Small-Polar-MMV Screening Library” (2021).
Out of some 48,000 compounds screened, about 13,000 (27%) showed an effect of 50% or more. This is one part of the list.

Tested on: Wolbachia pipientis
Assay: Anti-Wolbachia Cell-Based Screen
Format: functional
Set-up: scale not given: in the data most compounds retested in dose-response had high values
Conditions: 5 µM

| SMILES | Percent Effect |
| --- | --- |
| CC(C)c1n[nH]c(C2CN(C(=O)C3=COCC3)CCO2)n1 (stereo not given) | -4.984% |
| Cc1ccc2c(c1)C(NC(=O)C1CCN(S(C)(=O)=O)CC1)CC(C)(C)O2 (stereo not given) | 2.376% |
| CCc1noc(-c2cccc(OCC(=O)NC(C)C)c2)n1 | 95.64% |
| COc1cc(C(=O)N(C)Cc2nccn2CC(F)(F)F)ccc1C | 111.1% |
| COc1cc(OC)cc(C(=O)NCc2nn(C)c3c2COCC3)c1 | 121.8% |
| Cn1ccnc1CN1C[C@H]2CN(S(=O)(=O)c3ccccc3)CCN2C1=O | 0.6101% |
| CN1CC(=O)N(c2ccsc2)CC12CCN(C(=O)c1ccccc1)C2.O=C(O)C(F)(F)F (stereo not given) | 8.898% |
| CCn1ncc(-c2nc3c[nH]n(CC)c-3n2)c1C | -16.08% |
| Cc1nnsc1C(=O)N1CCCC(n2nnc3cc(F)ccc32)C1 (stereo not given) | 86.87% |
| CN(C)Cc1cc(=O)n2c(n1)CN(C(=O)Cc1ccsc1)CCC2.O=C(O)C(F)(F)F | -8.762% |
| Cc1ccoc1C(=O)N1CCOC2(CCCC2)C1 | -7.54% |
| CCNC(=O)NC(C)(C)C(=O)NCc1cccc(N2CC=CC2)c1 | 1.796% |
| O=C(c1cc[nH]n1)N1CCC(c2nccn2Cc2ccncc2)CC1 | -13.9% |
| CNC(=O)[C@H]1C[C@@H]2CN(C(=O)c3ccco3)C[C@@H]2N1S(C)(=O)=O | 10.85% |
| COCC1CC2(CCN(c3cccc(C)n3)CC2)CN1c1ncccn1.O=C(O)C(F)(F)F (stereo not given) | 95.56% |
| CC(=O)NCC1CCN(CC2CCOc3ccccc3C2)CC1 (stereo not given) | 6.943% |
| COc1cc(N2CCCn3cnc(COCCO)c3C2)ncn1 | -11.76% |
| Cc1noc(C)c1-c1nc(C2CCCN(CCC(N)=O)C2)ccc1CO (stereo not given) | 98.23% |
| CNC(=O)[C@@H]1C[C@H](n2cc(-c3ccc(CN4CC=CC4)cc3)nn2)CN1 | 109.2% |
| CCN(Cc1cc(=O)n2cc(Br)ccc2n1)C1CC1 | 1.133% |
| COc1ccc(CC2CN(C(=O)c3coc(C)n3)CCO2)cc1 (stereo not given) | 123% |
| COC(=O)c1cc(NC(=O)NCC2CCS(=O)(=O)C2)ccc1Cl (stereo not given) | -31.29% |
| Cc1ccn(CCC(=O)N2CCCC(Cc3cccnc3)C2)n1 (stereo not given) | 122.4% |
| COCCNc1ccc(CNC(=O)Nc2cn[nH]c2)cc1 | -8.085% |

| SMILES | Percent Effect |
| --- | --- |
| CC(C)[C@H]1CN(Cc2ccncc2)C[C@@H]1NC(=O)C1(C#N)CCOCC1 | 101.3% |
| CC(C)CN1CCc2[nH]cnc2C12CCN(C(=O)c1cncn1C)CC2 | -0.9954% |
| CCCNC(=O)C(C)n1cc(Br)cn1 (stereo not given) | -2.063% |
| COc1cccc(CNc2cc(C)nc(-c3ccncc3)n2)c1OC | -14.13% |
| COCC1CC2(CCN(Cc3cnn(C)c3)CC2)CN1C(C)C.O=C(O)C(F)(F)F.O=C(O)C(F)(F)F (stereo not given) | -6.847% |
| CN(C)C(C(=O)N1CCN(CCn2cccc2)CC1)c1cccc(F)c1 (stereo not given) | -3.926% |
| COc1ccc(CCN2CCc3c(nc(C4CC4)n3C)C2)cc1 | -1.016% |
| CCCC(C)CN1CCC(n2cc(CCCO)nn2)CC1 (stereo not given) | -3.716% |
| O=C(NC1CC1)c1nc2c(o1)CN(c1ncccn1)C2 | -9.105% |
| Cc1nnc(NCC(c2ccco2)N2CCCC2)c(C#N)c1C (stereo not given) | -0.3665% |
| Cc1nnc2n1CCN(C(=O)c1cc(C)n(-c3ccccn3)c1C)C2 | -6.785% |
| Cc1ccccc1-c1cc(NC(=O)NC2CCC(O)CC2)n(CCO)n1 (stereo not given) | -35.4% |
| CS(=O)(=O)N1CCCC12CCCN(C(=O)c1ccc3[nH]ccc3c1)C2 (stereo not given) | 11.97% |
| CC(NC(N)=O)C(=O)NCc1ccc(Br)c(F)c1 (stereo not given) | -7.533% |
| CCn1nccc1CNc1[nH]cnc2nncc1-2 | 87.91% |
| COc1ccccc1C1(CNc2ccc(C(=O)N(C)C)cn2)CC1 | 4.76% |
| O=C(NCCN1CCCC(CO)C1)c1ccc2scnc2c1 (stereo not given) | -0.5362% |
| Cn1cncc1C(=O)N1C[C@@H]2CCN(c3cnccn3)C[C@@H]2C1.O=C(O)C(F)(F)F | -2.415% |
| CC1CCN(C(=O)[C@@H]2C[C@@H]3CCN(Cc4nccs4)C[C@H]3O2)CC1.O=C(O)C(F)(F)F | 95.79% |
| CC(C)c1nccn1CCCNC(=O)c1ccc(-c2cn[nH]c2)nc1 | -8.447% |
| N#Cc1ccc(CN2CCN(C(=O)CCn3cncn3)CC2)cc1 | -1.452% |
| CC(C)n1c(C2CCCN(CC(=O)NC(N)=O)C2)nc2ccccc21 (stereo not given) | -22.16% |
| CCCC(=O)N1CCc2nc3cc(OC)c(OC)cc3c(=O)n2CC1 | 121.4% |
| CN(C)Cc1cc(CC2(NCc3ccccc3Cl)COC2)no1 | -4.538% |

| SMILES | Percent Effect |
| --- | --- |
| O=C(Cc1ccco1)N1C[C@H]2CCC[C@@]2(COc2cccnc2)C1 | -23.92% |
| NCC1CN(c2nc(-c3ccccc3)nc3c2CCNCC3)CCO1 (stereo not given) | 2.56% |
| COCc1cc(N2CCN(Cc3ccncc3)CC2)n2nccc2n1 | 2.178% |
| CN(Cc1ccco1)c1ccc(C(=O)NCCCc2ccccn2)cn1 | -0.2765% |
| c1csc(N2CCN(c3ncnc4sccc34)CC2)n1 | 140.7% |
| CCS(=O)(=O)N1CCN(CC(F)(F)F)CC1 | 6.417% |
| CC(C)C1CN(S(=O)(=O)c2cccc(C#N)c2)CCS1 (stereo not given) | -18.57% |
| COc1cc(C(=O)O)ccc1OCC(=O)NC(C)c1ccc(F)cc1 (stereo not given) | 2.572% |
| O=C(CN1C(=O)CCC1=O)NCc1nn(C2CCCC2)c2c1CCCC2 | -9.274% |
| C[C@H](NS(C)(=O)=O)C(=O)NCc1cc(-c2ccco2)n[nH]1 | 75.56% |
| O=C(O)c1ccnc(-c2ccnc(N3CCC4(CCO4)CC3)n2)c1 | -4.14% |
| O=c1[nH]c2nc(NCC3CCCO3)ncc2c(=O)n1-c1ccc(F)cc1 (stereo not given) | -3.035% |
| CCOC(=O)c1coc(N2CCC(C(C)N3CCCC3)CC2)n1 (stereo not given) | 0% |
| Cn1cnnc1CC1CCN(Cc2nn(C)c3cccc(Cl)c23)CC1 | -2.14% |
| CCC1=N[C@@]2(CC[C@@H]3CN(C(=O)NCC(C)C)C[C@@H]32)C(=O)N1CC1CC1 | 11.23% |
| Cc1ccc(CN2CCCC3(CCN(Cc4ccc(C)o4)C3)C2)o1 (stereo not given) | 14.2% |
| O=C(CN1CCCC1Cn1cncn1)NCCOc1ccc(F)cc1 (stereo not given) | 135.9% |
| Cc1ccsc1CNC(=O)c1ccc(N2CCOC2=O)cc1 | 25.75% |
| CCNC(=O)Nc1cccc(F)c1C(=O)NC1CCCC1 | 2.869% |
| COc1ccc(NC(=O)C2CC(=O)N(C)C2)cn1 (stereo not given) | 112.1% |
| Cn1cc(C(=O)NCC2CCN(C(=O)NC3CC3)CC2)cn1 | 82.18% |
| CN(C)c1ccc(C(=O)N2CCCN(Cc3cscn3)CC2)nn1 | 113.8% |
| Cc1cc(C)n(CC2CN(CC(=O)Nc3ccncc3)CCO2)n1 (stereo not given) | 89.28% |
| O=S(=O)(NCC1CCN(c2cnccn2)CC1)c1ccc(F)c(Cl)c1 | 114.1% |

| SMILES | Percent Effect |
| --- | --- |
| CC(=O)N1CCCCC1c1nc(C)cc(-c2ccccc2C(=O)O)n1 (stereo not given) | 100.6% |
| N#CCCn1nc(C(F)(F)F)c2c1CCC2 | 109.3% |
| Cc1nc2ccnn2c(C)c1CCC(=O)N1CCC(C(N)=O)CC1 | 1.242% |
| CC(NC(=O)NCc1cccc(CN2CCCC2)c1)c1nccs1 (stereo not given) | -2.261% |
| O=C(C1CC=CC1)N1C[C@@H]2CN(Cc3ccsc3)CCO[C@@H]2C1.O=C(O)C(F)(F)F | 1.635% |
| O=S(=O)(C1CC1)N1CCc2ncnc(-c3ccc(F)cc3)c2CC1 | 10.52% |
| COCCN1CCN(CC(=O)N(C)Cc2ccsc2)CC1C (stereo not given) | 9.964% |
| Cc1noc(C2CCN(C(=O)c3cc(Br)ccc3F)CC2)n1 | 2.952% |
| Cc1ccc(C(=O)N2CCc3ncnc(-c4cnn(C)c4)c3CC2)o1 | 96.64% |
| CN(Cc1ccco1)Cc1cnc2n1CCN(c1ccccn1)CC2.O=C(O)C(F)(F)F.O=C(O)C(F)(F)F | 10.62% |
| O=C(O)C(F)(F)F.c1ccc(CCNCC2Cn3nncc3CO2)cc1 (stereo not given) | -6.101% |
| CC(C)c1nn(C)c(N(C)C)c1CNCC(O)c1cccc(F)c1 (stereo not given) | 133.5% |
| Cc1noc(C)c1CCC(=O)N1CCOCC1CCc1cnccn1 (stereo not given) | 115.4% |
| Cc1cnccc1Cn1ccnc1C1CCOC1 (stereo not given) | -17.66% |
| O=C(O)c1ccc2c(c1)C1(CCCCC1)CN2C(=O)c1cccs1 | -9.46% |
| O=C(CCN1CCCO1)N1CC[C@@H](c2ccc3ccccc3c2)[C@H](O)C1 | 7.888% |
| O=C(CCNCc1cccc2c1OCCCO2)NC1CCCC1 | -1.594% |
| O=C(CC1CCCCC1)NC1CCCc2nc(N3CCOCC3)ncc21 (stereo not given) | 100.9% |
| O=C(Nc1ccc(F)cc1)NC1(CCO)CCOCC1 | -10.62% |
| COCC1(CNC(=O)[C@@]23CNC[C@@H]2CN(C2CCCC2)C3)CC1 | -67.22% |
| CCN1CCC(CNCc2cc(OC)ccc2OC)C1 (stereo not given) | 4.75% |
| CC(C)(C)OC(=O)NCCC(=O)N(CCC#N)Cc1ccco1 | 11.1% |
| COCCCNC(=O)C1CCN(CC2(O)CCC(C)CC2)CC1 (stereo not given) | -1.754% |
